Screening results: PubChem, National Center for Advancing Translational Sciences (NCATS)
IL1B secr inh: qHTS for Inhibitors of Inflammasome Signaling: IL-1-beta AlphaLISA Primary Screen; THP-1 LPS/ATP IL-1B secretion, AlphaLISA, 16 h; active compounds read low; activity change, % at 57.5 µM; actives 4.7% (n = 360,000); in the data active = activity change below about -50%; inconclusive = mostly about -30% to -49%
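THP-1 cells pretreated 1 hr with compounds (up to 57.5 uM final), then stimulated with LPS (250 ng/mL final) plus ATP (1.25 mM final); secreted IL-1B measured by AlphaLISA after 16 hr, decreased signal indicating inhibition.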
HT1080NT lethal: qHTS for induction of synthetic lethality in tumor cells producing 2HG: qHTS for the HT-1080-NT fibrosarcoma cell line; Potency, µM (series often up to 46.1 µM), for inactives: top-dose activity, negative = less viability, hits mostly cytotoxic; HT-1080-NT fibrosarcoma viability, CellTiter-Glo ATP luminescence, 48 h; actives 1.6% (n = 360,000);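 also: NT is the 2HG producing partner of a matched IDH1 knockdown line; potency is read from the fitted curve at half-maximal effect; 0% = DMSO-treated cells and -100% = media-only wells without cells; nearly all actives have a fitted effect of over 55% in size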
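Viability of the 2HG-overproducing fibrosarcoma line after 48 hours of compound exposure at 37 degrees C was determined by luminescence with CellTiter-Glo, and concentration-effect curves were then fitted and categorized.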
DT40 TDP1 CPT: qHTS for Inhibitors of human tyrosyl-DNA phosphodiesterase 1 (TDP1): qHTS in cells in presence of CPT; chicken DT40 Tdp1-/-;hTDP1 cells + 20 nM CPT, ATP luminescence, 48 h; Potency, µM (titrated, usually from 46.2 µM), for inactives: top-dose activity change, negative = growth inhibition, most hits filed as inhibitors; actives 12% (n = 420,000); AID 686979, 2013; also: potency is read from the fitted curve at half-maximal effect; nearly all actives have a fitted effect of over 55% in size
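Chicken DT40 Tdp1-/- cells complemented with human TDP1, 400 cells/well, exposed to compounds plus 20 nM camptothecin for at least 48 h at 37 C; viability read as ATP content by CellTiter-Glo luminescence.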
HT1080 IDH1KD tx: qHTS for induction of synthetic lethality in tumor cells producing 2HG: qHTS for the HT-1080-IDH1KD cell line; Potency, µM (doses to about 46.1 µM), for inactives: top-dose activity, negative = toxicity, most hits filed as cytotoxic; AID 686971, 2013; actives 2% (n = 360,000); HT-1080 IDH1 knockdown viability, ATP luminescence, 48 h;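 also: potency is read from the fitted curve at half-maximal effect; 0% = DMSO wells and -100% = cell-free medium wells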
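Cytotoxicity counter-line: IDH1KD HT-1080, 48 h, CellTiter-Glo. Curves classed by r2, magnitude and activity.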
TDP1 cell noCPT: qHTS for Inhibitors of human tyrosyl-DNA phosphodiesterase 1 (TDP1): qHTS in cells in absence of CPT; DT40 Tdp1-/- hTDP1 cells, no CPT, ATP luminescence, 48 h; Potency, µM (highest dose often 46.2 µM), for inactives: top-dose activity change, negative = growth inhibition, actives largely listed as inhibitors; actives 15% (n = 420,000); also: potency is read from the fitted curve at half-maximal effect; nearly all actives have a fitted effect of over 55% in size
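Luminescent ATP content (CellTiter-Glo) served as the growth readout. Knockout chicken DT40 cells expressing human TDP1 were exposed to compounds without camptothecin for a minimum 48 hr at 37 °C.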
Active calls of the source: *; ? = inconclusive; nt = no result given; [ ] = another dose, or the depositor's remark. Only some compounds are listed: those with a hit (about 19% of all), similar ones and a draw of the others. Unless noted, calls follow the shape of the dose curve; as a rule, active = well fitted curve in the direction sought with a large enough effect; inconclusive = small, poorly fitted or top-dose-only effect, or another doubt; inactive = no such curve, though single readings can be large; an effect the other way counts as inactive or inconclusive. Unless noted, % is scaled to controls: 0 for no effect and ±100 for the full control effect.

SMILES | IL1B secr inh | HT1080NT lethal | DT40 TDP1 CPT | HT1080 IDH1KD tx | TDP1 cell noCPT
Cc1ccc(NC(=O)CSc2nc3ccccc3c(=O)n2Cc2cccs2)cc1 | 4 | -7% | ? | -4% | -17%
Cc1ccc(NC(=O)c2nc(SCc3ccccc3F)ncc2Cl)cc1 | nt | nt | -14% | nt | -7%
CCCCN(CC)C(=O)CSc1c2c(nc3ccc(Cl)cc13)CCCC2 | nt | nt | 7.3µM* | nt | 16µM*
Cc1noc(C)c1CSc1nc2ccccc2c(=O)n1-c1ccc(F)cc1F | -12 | ? | 8.2µM* | 16µM* | 7.3µM*
CCN(CC)c1cc(C)c2cc(NC(=O)c3cccc(OC)c3OC)ccc2n1 | nt | nt | 16µM* | nt | 6.5µM*
CC(=O)N1c2cc3ccccc3cc2N(C(C)=O)c2cc3ccccc3cc21 | 18 | -1% | ? | 15% | -62%
COc1ccc(Nc2c3c(nc4ccc(NC(=O)/C=C/c5cc(OC)c(OC)c(OC)c5)cc24)CCCC3)cc1OC | nt | nt | 1µM* | nt | 1.8µM*
COc1ccc2[nH]cc(CCNc3cc(-c4cccc(C#N)c4)ncn3)c2c1 | nt | nt | 21µM* | nt | ?
O=C(CCN1C(=O)/C(=C/c2ccccc2)SC1=S)NNC(=O)c1cccnc1 | 18 | -3% | -29% | 1% | ?
O=C(Nc1nnc(-c2ccco2)o1)c1ccc(S(=O)(=O)N2CCCCC2)cc1 | 7 | -14% | 21µM* | -19% | 13µM*
COc1ccc(NS(=O)(=O)c2cc(NC(=O)c3cccs3)ccc2N2CCCC2)cc1 | -8 | 10% | ? | 0% | 21µM*
CCCCn1nnnc1C1(C)CCC(=O)N1CCCN1CCOCC1 (stereo not given) | 29 | 17% | -4% | 16% | -1%
CN(c1ccccc1)S(=O)(=O)c1cccc(C(=O)Nc2nn[nH]n2)c1 | 4 | -4% | -3% | 5% | 1%
CC(C)Oc1cc(NC(=O)CS(=O)CC(=O)Nc2cccc(C(F)(F)F)c2)c(Cl)cc1Cl (stereo not given) | -63* | ? | 21µM* | ? | 16µM*
CCOc1ccc(N2CC(C(=O)Nc3nnc(CC)s3)CC2=O)cc1 (stereo not given) | 18 | -9% | 0% | -2% | 0%
CCOC(=O)C1(C)CCN1C(=O)/C=C/c1ccccc1 (stereo not given) | 23 | 23% | -24% | 8% | -21%
CCOC(=O)[C@]12CCC=C1N(Cc1ccccc1)C(=O)[C@H](CC(=O)NCCCCc1ccccc1)C2 | ? | ? | ? | ? | 21µM*
CCc1nc(C)cn1S(=O)(=O)c1cc(C)c(OC)c(C)c1C | -4 | ? | 8.2µM* | ? | 10µM*
CCOC(=O)C1CCN(C(=O)COC(=O)c2ccc3[nH]c4c(c3c2)CCCC4)CC1 | ? | -13% | 13µM* | -24% | 12µM*
O=C(c1cccc(S(=O)(=O)N2CCCCC2)c1)N(CCc1ccccc1)Cc1ccccc1 | 2 | -3% | 18µM* | -2% | ?
O=S(=O)(Nc1cccc(-c2cn3cccnc3n2)c1)c1ccc(Cl)cc1 | -70* | 2% | ? | -8% | ?
CN(C)c1nc(NCc2ccccc2)nc(N/N=C/c2ccc(Cl)cc2Cl)n1 | 39 | 13% | 23µM* | -1% | ?
Cc1cccc(N2CCN(C(=S)NC3CCCCC3)CC2)c1C | 0 | -3% | ? | -6% | 16µM*
CC(C)CC(=O)Nc1nnc(SCC(=O)Nc2nccs2)s1 | -9 | 3% | -8% | -1% | 0%
CCN(C(=O)Cn1c(=O)oc2cc(S(=O)(=O)N3CCCCC3)ccc21)c1ccccc1 | nt | nt | -6% | nt | -28%
SMILES | IL1B secr inh | HT1080NT lethal | DT40 TDP1 CPT | HT1080 IDH1KD tx | TDP1 cell noCPT
O=C(/C(=C/O)N=Nc1ccccc1)c1ccco1 | -16 | -3% | ? | -23% | ?
CNc1nc(SC(C)C(=O)Nc2ccc(Cl)c(Cl)c2)nc(N2CCOCC2)n1 (stereo not given) | 23 | 10% | ? | 5% | -33%
Cc1csc(NC(=O)CCc2c(C)nc3cc(-c4ccc(Cl)cc4)nn3c2C)n1 | 38 | 17% | 18µM* | 10% | 13µM*
Cc1c(C(=O)NCc2ccccc2)sc2nc3n(c(=O)c12)CCC3 | nt | nt | -27% | nt | -8%
O=C(NCC1CCN(Cc2cccc(Cl)c2)CC1)Nc1cc(Cl)ccc1Cl | nt | nt | 23µM* | nt | 13µM*
COc1ccc(-c2[nH]nc3oc(=O)c(CCO)c(C)c23)cc1 | -84* | -2% | 13% | 1% | -19%
O=c1[nH]cnc2c1ncn2C1OC(CO)CC1F (stereo not given) | 28 | 17% | 0.46µM* | 0% | 1.8µM*
CCCNS(=O)(=O)c1cc2c3c(c1)CCN3C(=O)CC2 | -25 | -5% | -9% | 0% | 0%
CCOC(=O)c1[nH]c(C)c(C(=O)NCc2ccccn2)c1C | 31 | 5%[9.24 µM] | -8% | -1% | -7%
O=C(Nc1ccc(SC(F)F)cc1)C1=COCCO1 | -6 | -7% | -28% | -1% | -14%
O=C1c2ccccc2C(=O)N1CCCc1c[nH]c2ccc(Cl)cc12 | -20 | -1% | -1% | -29% | 2%
C=CCOc1nc2c(c(=O)n(C)c(=O)n2C)n1Cc1ccccc1 | nt | -1% | 26µM* | 1% | 18µM*
C=CCn1c(SCC(=O)NCC2CCCO2)nnc1-c1ccccc1 (stereo not given) | 20 | 1% | -4% | 11% | 5%
O=C(Nc1ccc(NS(=O)(=O)c2ccccc2)cc1)c1ccccc1Cl | -7 | -1% | ? | 9% | ?
Cc1ccc(N2CCN(C(=O)C3CCN(S(=O)(=O)c4cccc5nsnc45)CC3)CC2C)cc1 (stereo not given) | -15 | 26% | ? | 9% | 16µM*
COc1ccc(CCNC(=S)NC2CCN(Cc3ccccc3)CC2)cc1 | ? | -2% | ? | -7% | 23µM*
